Data as given in PubChem BioAssay (EPA / NIEHS).
Active and inactive are the calls of the source. Rule for the calls: active = hit-call score of the fitted dose curve at least 0.9, where 1 is the maximum; inactive = score below 0.9.

How the values were obtained:
Settings in all cases: mRNA level, 48 h; actives raise or lower the signal
[1] = read-out: Ezrin (EZR), EZR (gene 7430); experiment: LTEA_HepaRG_EZR: Life Technologies and Expression Analysis (LTEA) Assay for Ezrin (EZR) using HepaRG (AID 2283491)
Outline: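 Gain or loss of EZR mRNA is scored relative to 0.5% DMSO in human HepaRG cultures treated 48 h with test chemicals in duplicate, eight half-log concentrations from 100 uM.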

[2] = read-out: Cytochrome P450 3A7 (Homo sapiens) (UniProt P24462); experiment: LTEA_HepaRG_CYP3A7: Life Technologies and Expression Analysis (LTEA) Assay for CYP3A7 using HepaRG (AID 2283492)
Outline: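 Human HepaRG liver cells, 48 h post-plating, switched to serum-free induction medium and exposed in duplicate for 48 h. Dosing: 100 uM top, half-log dilutions, 8 points, 0.5% DMSO vehicle. Read-out: CYP3A7 mRNA, gain or loss fitted against DMSO baseline.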

[3] = read-out: CYP3A5 (gene 1577); experiment: LTEA_HepaRG_CYP3A5: Life Technologies and Expression Analysis (LTEA) Assay for CYP3A5 using HepaRG (AID 2283493)
Outline: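 mRNA induction or loss of CYP3A5 assessed in HepaRG after 48 h dosing, 100 uM top concentration, duplicate wells; TaqMan qRT-PCR with ACTB, GAPDH, POLR2A normalization; 0.5% DMSO as negative control.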

[4] = read-out: Fatty Acid-Binding Protein 1 (FABP1), FABP1 (gene 2168); experiment: LTEA_HepaRG_FABP1: Life Technologies and Expression Analysis (LTEA) Assay for Fatty Acid-Binding Protein 1 (FABP1) using HepaRG (AID 2283494)
Outline: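 Differentiated human HepaRG cells exposed 48 h in serum-free induction medium to eight half-log concentrations up to 100 uM (0.5% DMSO), duplicate. FABP1 mRNA by qRT-PCR, normalised to ACTB, GAPDH, POLR2A; bidirectional fitting against DMSO.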

[5] = read-out: Cytochrome P450 4A22 (Homo sapiens) (UniProt Q5TCH4); experiment: LTEA_HepaRG_CYP4A22: Life Technologies and Expression Analysis (LTEA) Assay for Cytochrome P450 4A22 (CYP4A22) using HepaRG (AID 2283495)
Outline: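 Readout is CYP4A22 transcript induction or loss, quantified by qRT-PCR and normalized to ACTB, GAPDH and POLR2A. Human HepaRG cells receive test chemicals for 48 h at eight half-log concentrations from 100 uM in 0.5% DMSO.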

[6] = read-out: Cytochrome P450 7A1 (Homo sapiens) (UniProt P22680); experiment: LTEA_HepaRG_CYP7A1: Life Technologies and Expression Analysis (LTEA) Assay for Cytochrome P450 7A1 (CYP7A1) using HepaRG (AID 2283496)
Outline: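 Gene expression endpoint in human HepaRG liver cells treated for 48 h with test chemicals (up to 100 uM, 0.5% DMSO). Values come from bidirectional concentration-response fitting versus DMSO.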

[7] = read-out: Glutathione S-Transferase (GSTA2), GSTA2 (gene 2939); experiment: LTEA_HepaRG_GSTA2: Life Technologies and Expression Analysis (LTEA) Assay for Glutathione S-Transferase (GSTA2) using HepaRG (AID 2283497)
Outline: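 Differentiated human HepaRG cells were exposed in duplicate for 48 h in serum-free induction medium, 8 points from 100 uM top in half-log steps, 0.5% DMSO. GSTA2 mRNA was measured by TaqMan qRT-PCR, normalized to ACTB, GAPDH and POLR2A; bidirectional fit versus DMSO.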

[8] = read-out: Glutamate-cysteine ligase catalytic (GCLC), GCLC (gene 2729); experiment: LTEA_HepaRG_GCLC: Life Technologies and Expression Analysis (LTEA) Assay for Glutamate-cysteine ligase catalytic (GCLC) using HepaRG (AID 2283498)
Outline: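 Differentiated HepaRG cells exposed 48 h in serum-free induction medium, eight-point half-log series topping at 100 uM in 0.5% DMSO, duplicates. GCLC mRNA by qRT-PCR normalized to ACTB, GAPDH and POLR2A, fitted bidirectionally versus DMSO.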

[9] = read-out: growth arrest and DNA damage 45 (GADD45G), GADD45G (gene 10912); experiment: LTEA_HepaRG_GADD45G: Life Technologies and Expression Analysis (LTEA) Assay for growth arrest and DNA damage 45 (GADD45G) using HepaRG (AID 2283499)
Outline: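 Gain or loss of GADD45G mRNA, quantified by TaqMan qRT-PCR against three housekeeping genes, is fitted in both directions relative to 0.5% DMSO. Human HepaRG cultures receive test chemical for 48 h at up to 100 uM.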

[10] = read-out: Glutamate-cysteine ligase regulatory (GCLM), GCLM (gene 2730); experiment: LTEA_HepaRG_GCLM: Life Technologies and Expression Analysis (LTEA) Assay for Glutamate-cysteine ligase regulatory (GCLM) using HepaRG (AID 2283500)
Outline: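 Human liver HepaRG cultures receive test chemicals for 48 hours at up to 100 uM in 0.5% DMSO. GCLM expression is measured by qRT-PCR and analysed for increases or decreases against vehicle.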

[11] = read-out: Glutathione S-transferase M3 (GSTM3), GSTM3 (gene 2947); experiment: LTEA_HepaRG_GSTM3: Life Technologies and Expression Analysis (LTEA) Assay for Glutathione S-transferase M3 (GSTM3) using HepaRG (AID 2283501)
Outline: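 HepaRG, plated 48 h, then serum-free induction medium; test chemical 48 h, duplicate; 100 uM top, half-log x8, 0.5% DMSO. Read-out: GSTM3 mRNA (TaqMan qRT-PCR, Fluidigm array). Bidirectional fit vs DMSO.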

[12] = read-out: Heat shock 70 kDa protein 1 (HSPA1A), gene 3303; experiment: LTEA_HepaRG_HSPA1A: Life Technologies and Expression Analysis (LTEA) Assay for Heat shock 70 kDa protein 1 (HSPA1A) using HepaRG (AID 2283502)
Outline: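 HSPA1A induction in human HepaRG liver cells is measured after 48 h of chemical treatment (100 uM maximum, 0.5% DMSO vehicle). Expression comes from qRT-PCR normalized to endogenous controls.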

[13] = read-out: Hypoxia-inducible factor 1-alpha (Homo sapiens) (UniProt Q16665); experiment: LTEA_HepaRG_HIF1A: Life Technologies and Expression Analysis (LTEA) Assay for Hypoxia-inducible factor 1 (HIF1A) Trancription factor using HepaRG (AID 2283503);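 note: HIF1A transcript by TaqMan qRT-PCR normalized to ACTB GAPDH and POLR2A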
Outline: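 HepaRG, 48 h exposure, 8-pt half-log series from 100 uM, 0.5% DMSO vehicle, duplicates. Readout: HIF1A transcript by qRT-PCR (Fluidigm array), housekeeping-normalised. Bidirectional curve fit vs DMSO baseline.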

[14] = read-out: 3-Hydroxy-3-Methylglutaryl-CoA Synthase 2 (HMGCS2), HMGCS2 (gene 3158); experiment: LTEA_HepaRG_HMGCS2: Life Technologies and Expression Analysis (LTEA) Assay for 3-Hydroxy-3-Methylglutaryl-CoA Synthase 2 (HMGCS2) using HepaRG (AID 2283504)
Outline: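 HepaRG, plated 48 h then switched to serum-free induction media; cmpd 8-pt, max 100 uM, 1/2-log, 0.5% DMSO, n=2, 48 h. HMGCS2 mRNA by Fluidigm TaqMan qRT-PCR, ACTB/GAPDH/POLR2A norm; bidirectional fit vs DMSO.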

[15] = read-out: HGF (gene 3082); experiment: LTEA_HepaRG_HGF: Life Technologies and Expression Analysis (LTEA) Assay for Hepatocyte Growth Facto (HGF) using HepaRG (AID 2283505)
Outline: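 Read-out is HGF transcript level by qRT-PCR, normalized to three housekeeping genes, fitted bidirectionally against 0.5% DMSO vehicle. Human HepaRG cells received test chemicals for 48 h at up to 100 uM.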

[16] = read-out: Insulin Like Growth Factor 1 (IGF1), IGF1 (gene 3479); experiment: LTEA_HepaRG_IGF1: Life Technologies and Expression Analysis (LTEA) Assay for Insulin Like Growth Factor 1 (IGF1) using HepaRG (AID 2283506)
Outline: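 Using human HepaRG liver cells, IGF1 transcript induction or suppression is measured 48 h after dosing across eight concentrations capped at 100 uM. Values derive from bidirectional concentration-response fitting with DMSO as baseline.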

[17] = read-out: Intercellular Adhesion Molecule 1 (ICAM1), ICAM1 (gene 3383); experiment: LTEA_HepaRG_ICAM1: Life Technologies and Expression Analysis (LTEA) Assay for Intercellular Adhesion Molecule 1 (ICAM1) using HepaRG (AID 2283507)
Outline: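 Readout is qRT-PCR mRNA level, normalized to three housekeeping genes and fitted bidirectionally against 0.5% DMSO vehicle. Human HepaRG cultures received compound for 48 h, top concentration 100 uM with half-log dilutions.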

[18] = read-out: Insulin-like growth factor-binding protein 1 (IGFBP1), IGFBP1 (gene 3484); experiment: LTEA_HepaRG_IGFBP1: Life Technologies and Expression Analysis (LTEA) Assay for Insulin-like growth factor-binding protein 1 (IGFBP1) using HepaRG (AID 2283508)
Outline: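 Thawed HepaRG cells are plated for 48 h, switched to serum-free induction medium, then dosed in duplicate for another 48 h (100 uM top, half-log steps). Lysates in RLT go to qRT-PCR, and gain or loss of signal is fitted relative to vehicle.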

[19] = read-out: Interleukin 6 (IL6), IL6 (gene 3569); experiment: LTEA_HepaRG_IL6: Life Technologies and Expression Analysis (LTEA) Assay for Interleukin 6 (IL6) using HepaRG (AID 2283509)
Outline: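 HepaRG cells exposed in duplicate for 48 h to eight half-log concentrations, top 100 uM, in 0.5% DMSO serum-free induction medium. mRNA measured by qRT-PCR, normalized to ACTB, GAPDH and POLR2A. Bidirectional fit versus DMSO.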

[20] = read-out: Interleukin 6 Receptor (IL6R), IL6R (gene 3570); experiment: LTEA_HepaRG_IL6R: Life Technologies and Expression Analysis (LTEA) Assay for Interleukin 6 Receptor (IL6R) using HepaRG (AID 2283510)
Outline: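 Concentration-response in human liver HepaRG cells: eight concentrations from 100 uM downward by half-logs, 48 h exposure, 0.5% DMSO vehicle. IL6R mRNA change measured by qRT-PCR and fitted in both directions relative to vehicle.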

Measured: outcome

Sequence of Hypoxia-inducible factor 1-alpha (Homo sapiens) (Q16665 whole entry, looked up): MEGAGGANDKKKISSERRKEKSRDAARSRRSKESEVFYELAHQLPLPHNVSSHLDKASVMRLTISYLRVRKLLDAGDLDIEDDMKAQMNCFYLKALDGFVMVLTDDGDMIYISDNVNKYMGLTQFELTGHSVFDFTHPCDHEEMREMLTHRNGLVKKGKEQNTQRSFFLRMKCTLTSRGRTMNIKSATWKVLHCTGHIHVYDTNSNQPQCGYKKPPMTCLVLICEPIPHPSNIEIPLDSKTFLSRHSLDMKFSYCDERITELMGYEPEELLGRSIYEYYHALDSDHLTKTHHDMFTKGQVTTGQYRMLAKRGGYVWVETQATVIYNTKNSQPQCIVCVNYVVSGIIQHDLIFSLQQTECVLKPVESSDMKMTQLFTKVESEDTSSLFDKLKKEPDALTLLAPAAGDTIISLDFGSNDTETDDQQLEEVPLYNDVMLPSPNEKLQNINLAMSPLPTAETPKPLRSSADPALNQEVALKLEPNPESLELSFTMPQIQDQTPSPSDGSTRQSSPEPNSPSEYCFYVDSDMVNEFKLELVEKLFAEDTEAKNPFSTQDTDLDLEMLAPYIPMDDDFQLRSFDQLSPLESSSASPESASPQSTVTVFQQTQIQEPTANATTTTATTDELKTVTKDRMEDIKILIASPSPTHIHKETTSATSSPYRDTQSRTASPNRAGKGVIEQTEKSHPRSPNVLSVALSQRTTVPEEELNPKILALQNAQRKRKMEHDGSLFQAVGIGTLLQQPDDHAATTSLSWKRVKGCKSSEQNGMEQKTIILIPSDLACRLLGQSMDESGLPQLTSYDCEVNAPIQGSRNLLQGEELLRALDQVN
Sequence of Cytochrome P450 3A7 (Homo sapiens) (P24462 whole entry, looked up): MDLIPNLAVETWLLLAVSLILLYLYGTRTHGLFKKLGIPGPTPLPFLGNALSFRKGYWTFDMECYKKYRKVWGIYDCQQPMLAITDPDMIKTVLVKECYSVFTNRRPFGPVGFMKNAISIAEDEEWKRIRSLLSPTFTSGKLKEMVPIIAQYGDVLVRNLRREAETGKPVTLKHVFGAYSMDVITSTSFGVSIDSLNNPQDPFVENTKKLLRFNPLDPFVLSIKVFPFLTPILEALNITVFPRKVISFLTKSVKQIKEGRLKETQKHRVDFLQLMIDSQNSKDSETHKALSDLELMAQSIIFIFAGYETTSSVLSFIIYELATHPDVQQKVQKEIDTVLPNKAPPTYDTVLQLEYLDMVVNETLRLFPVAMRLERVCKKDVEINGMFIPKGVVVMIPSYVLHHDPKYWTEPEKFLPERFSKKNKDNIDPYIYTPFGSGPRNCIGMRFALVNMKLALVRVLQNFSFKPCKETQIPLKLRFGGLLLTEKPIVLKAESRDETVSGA

N#CCCCCC#N
inactive: [1] | [2] | [3] | [4] | [5] | [6] | [7] | [8] | [9] | [10] | [11] | [12] | [13] | [14] | [15] | [16] | [17] | [18] | [19] | [20]

O=[N+]([O-])c1ccc(Cl)cc1
inactive: [1] | [2] | [3] | [4] | [5] | [6] | [7] | [8] | [9] | [10] | [11] | [12] | [13] | [14] | [15] | [16] | [17] | [18] | [19] | [20]
